High-throughput results: PubChem BioAssay, several laboratories
Shown are actives, neighbours in structure and some others; about 0.65% of the full set was active somewhere.
Sa ugtP lethal – compounds lethal to S. aureus RN4220 ugtP deletion mutant | OD600 growth, 16 h | growth inhibition, % (concentration not given with the values) | actives 0.54% (n = 330,000) | AID 1259309; in the data active = growth inhibition above about 68%
BJeLR lethal – BJeLR cell viability loss; BJeLR (HRASV12) viability, CellTiter-Glo ATP luminescence, 48 h; inhibition, % (test concentration not listed); actives 0.17% (n = 300,000); AID 1554; in the data active = inhibition above about 50%
RN4220 kill – kills Staphylococcus aureus RN4220; S. aureus RN4220 growth, OD600, 16 h; inhibition, % (no concentration beside the values); actives 0.33% (n = 330,000); in the data active = inhibition above about 85%
Numbers stand for hits; 0 = inactive; - = no result shown; + = active, no number; ! = not active in a repeat.

SMILES | Sa ugtP lethal | BJeLR lethal | RN4220 kill
Cc1ccc(OCC(=O)OCCN2C(=O)c3ccccc3C2=O)cc1C | - | 0 | -
COc1ccccc1NC(=O)Cn1c(O)c(N=NC(=O)c2ccccc2O)c2ccccc21 | 0 | 0 | 0
COC(=O)c1sccc1NC(=S)N(C)C1CCCCC1 | 0 | 0 | 0
O=C(/C=C/c1ccccc1O)c1ccco1 | 0 | 0 | 0
Cc1cccc(C(=O)N2N=C(c3ccc(NS(C)(=O)=O)cc3)CC2c2cccs2)c1 (stereo not given) | 0 | 0 | 0
COC(=O)c1cc(COc2ccc3oc(C)c(C(=O)OC(C)C)c3c2)c(C)o1 | 96 | 0 | 0
O=C1C(Cc2cccc([N+](=O)[O-])c2)SC(=NN=Cc2ccco2)N1c1ccccc1 (stereo not given) | 0 | - | 0
Cc1ccc(NC(=O)CCC(=O)NN=Cc2ccc([N+](=O)[O-])o2)cc1C | 0 | - | 0
COc1ccc2c(c1)c1ncn(CCN3CCCCC3)c(=O)c1n2C | 0 | 0 | 0
CCN(CC)S(=O)(=O)c1cccc(NC(=O)c2ccc(SC)cc2OC)c1 | 0 | 0 | 0
O=C1C(=O)c2ccccc2-c2ccccc21 | - | 100 | -
Oc1ccccc1-[n+]1c(-c2ccccc2)cc(-c2ccccc2)cc1-c1ccccc1 | - | 0 | -
Cn1nc(C(F)(F)F)c(/C=N/OC(=O)c2ccccc2)c1Cl | - | 0 | -
CCCCCCC(=O)NNC(=O)c1c(O)c2ccccc2n(CCC)c1=O | 0 | 0 | 0
C=CCNC1=C(Cl)C(=O)c2ccccc2C1=O | 90 | 0 | 95
Nc1c2c(nc3ccccc13)CCCC2 | 0 | 0 | 0
COc1ccc(-c2cc(-c3ccccc3)[n+](C)c(-c3ccccc3)c2)cc1 | 0 | 0 | 0
CCOC(=O)C1CCN(Cc2ccc(OCc3ccccc3)cc2)CC1 | 0 | 0 | 0
CC1=CC(C)[C@H](C=Nn2c(=O)[nH]c3c([nH]c4ccc(Br)cc43)c2=O)C(C)C1 (stereo not given in full) | 66 | - | 0
Clc1ccc2c(NN=Cc3ccc(Br)cc3)ccnc2c1 | 100.7 | - | 100.5
CCOC(=O)N1CCN(C(=O)C(NC(=O)c2ccco2)C(C)C)CC1 (stereo not given) | 0 | 0 | 0
O=C(Nc1nnc(-c2ccccc2Cl)o1)c1nc2ccccc2s1 | 100 | 0 | 99
COc1ccccc1-c1sc2ccccc2c1-c1ccc(OCCN2CCOCC2)cc1 | 0 | - | 0
O=C(O)c1cccc(Nc2nc(C(F)(F)F)nc3ccccc23)c1 | 0 | 0 | 0
Cc1nc2c(-c3ccccc3)c(C)[nH]n2c(=O)c1Cc1ccccc1 | 0 | 0 | 0
SMILES | Sa ugtP lethal | BJeLR lethal | RN4220 kill
CCc1nnc(NC(=O)C2CCCN(c3nc(C)cc(C)n3)C2)s1 (stereo not given) | 0 | 0 | 0
O=C(NCc1ccc2c(c1)OCO2)c1ccc(N2C(=O)C3CCCCC3C2=O)cc1 (stereo not given) | 0 | 0 | 0
CCOc1ccc2nc(SCc3ccc(OC)cc3)sc2c1 | 90 | 0 | 0
Cc1nnc(NC(=O)CSC2=NN3CCCC(=O)N=C3S2)s1 | 0 | 0 | 0
FC(F)Sc1ccc(NC(=S)NC(c2ccccc2)c2ccccc2)cc1 | 100 | 0 | 99
O=C(COC(=O)c1ccc([N+](=O)[O-])s1)Nc1ccc(F)cc1 | 0 | - | 0
Cc1cc(C)cc(OC(=O)CCN2C(=O)c3ccccc3C2=O)c1 | 84.4 | 0 | 0
Cc1nc(NS(=O)(=O)c2ccccc2)sc1NC(=O)Nc1ccc(Cl)cc1 | 0 | 0 | 0
Cc1cc(C)c(S(=O)(=O)NCc2cn3c(C)csc3n2)cc1C | 0 | 0 | 0
c1ccc(-c2nc3nonc3nc2-c2ccccc2)cc1 | 98 | 0 | 97
CC(OC(=O)c1cnccn1)C(=O)Nc1nc(-c2cccc([N+](=O)[O-])c2)cs1 (stereo not given) | 0 | - | 0
O=C1c2ccccc2-c2cccnc21 | 0 | 0 | 0
Nc1c2ccccc2nc2ccccc12 | 0 | 89! | 0
CCC(C)Sc1cc(-c2nc3cc(C)ccn3c2NC2CCCCC2)ccc1OC (stereo not given) | 0 | - | 0
COc1ccc(CN2CCN(C(=O)CC(C)C)CC2)c2ccccc12 | 0 | 0 | 0
Cc1nn(C)c(C)c1NC(=O)Nc1ccc(Cl)c(Cl)c1 | 0 | 0 | +
CCCOC(=O)c1ccc(-[n+]2c(-c3ccccc3)cc(-c3ccccc3)cc2-c2ccccc2)cc1 | 100.5 | 0 | 100.6
CC(=O)Oc1c(C)c2c3c(c1OC(C)=O)[C@@H](C)CC[C@@H]3[C@@H](C)C[C@H]2C=C(C)C | 86.4 | - | 0
C=CCn1c(CCNC(=O)c2ccccc2F)nnc1SCC(=O)Nc1nc(C)cs1 | 0 | 0 | 0
O=C(Nn1c(SCc2ccc(F)cc2)nc2ccsc2c1=O)c1ccccc1 | 0 | 0 | 83
CN(C)CCN=Cc1c(O)n(CCC2=CCCCC2)c(=O)[nH]c1=O | 0 | 0 | 0
C=C(C)COc1ccc(-c2[nH]ncc2-c2ccccc2)c(O)c1 | 84 | 0 | 0
